The values that follow come from publication PMC11062922 (Nature Chemical Biology, 2023).

What all share (parameters): species or system human, MV4-11 + K-562 + COLO205 + SK-N-BE2 + OVCAR-8
For one test, the system named is ATM. The following applies: read-out: apparent Kd, n = 1.
For a further test, the system named is AKT2. Particulars: read-out: apparent Kd, compound concentrations: 100 nM and 1000 nM (sheet 'Samples'), n = 1.
For another test, the system named is CDK6. Particulars: read-out: apparent Kd, compound concentrations: 100 nM and 1000 nM (sheet 'Samples'), n = 1.
The test system of a further test is MAP3K6. The following applies: read-out: apparent Kd; compound concentrations: 100 nM and 1000 nM (sheet 'Samples'), CATDS: 0.18139897534285501; n = 1.
Another test concerns PIK3CA. Particulars: read-out: apparent Kd; compound concentrations: 100 nM and 1000 nM (sheet 'Samples'), CATDS: 0.92567597438095595; n = 1.
In a further test the test system is TESK1. Particulars: read-out: apparent Kd; compound concentrations: 100 nM and 1000 nM (sheet 'Samples'), CATDS: 0.16638994062749099; n = 1.
A further test has as its system AKT3. The following applies: read-out: apparent Kd; compound concentrations: 100 nM and 1000 nM (sheet 'Samples'), CATDS: 0.120130462725208; n = 1.
The subject of another test is MAPK10. The following applies: read-out: apparent Kd; compound concentrations: 100 nM and 1000 nM (sheet 'Samples'), CATDS: 0.16061628875685399; n = 1.
The subject of a further test is MAPK14. The following applies: read-out: apparent Kd; compound concentrations: 100 nM and 1000 nM (sheet 'Samples'), CATDS: 0.26404764630767302; n = 1.
The test system of the next test is MAPK9. Particulars: read-out: apparent Kd; compound concentrations: 100 nM and 1000 nM (sheet 'Samples'), CATDS: 0.111534825966063; n = 1.
Another test relates to NLK. The following applies: read-out: apparent Kd; compound concentrations: 100 nM and 1000 nM (sheet 'Samples'), CATDS: 0.289538211789438; n = 1.
The subject of the next test is PRKCQ. The following applies: read-out: apparent Kd; compound concentrations: 100 nM and 1000 nM (sheet 'Samples'), CATDS: 0.10805556024324001; n = 1.
The test system of the next test is PRKCZ. Particulars: read-out: apparent Kd; compound concentrations: 100 nM and 1000 nM (sheet 'Samples'), CATDS: 0.11125426430481999; n = 1.
A further test concerns MAPKAPK2. The following applies: read-out: apparent Kd; compound concentrations: 100 nM and 1000 nM (sheet 'Samples'), CATDS: 0.38970586087063103; n = 1.
For another test, the system named is CDC42BPG. The following applies: read-out: apparent Kd; compound concentrations: 100 nM and 1000 nM (sheet 'Samples'), CATDS: 9.9527078318265502E-2; n = 1.
For another test, the system named is DCTPP1. The following applies: read-out: apparent Kd; compound concentrations: 100 nM and 1000 nM (sheet 'Samples'), CATDS: 8.8490675480642905E-2; n = 1.
The subject of the next test is DDR2. The following applies: read-out: apparent Kd; compound concentrations: 100 nM and 1000 nM (sheet 'Samples'), CATDS: 8.0656162840652496E-2; n = 1.
The subject of the next test is FLT3. The following applies: read-out: apparent Kd; compound concentrations: 100 nM and 1000 nM (sheet 'Samples'), CATDS: 8.7421379442902306E-2; n = 1.
For the next test, the system named is IRAK4. Particulars: read-out: apparent Kd; compound concentrations: 100 nM and 1000 nM (sheet 'Samples'), CATDS: 7.99000406569913E-2; n = 1.
The test system of a further test is MYLK3. The following applies: read-out: apparent Kd; compound concentrations: 100 nM and 1000 nM (sheet 'Samples'), CATDS: 0.35041871443296002; n = 1.
For a further test, the system named is PIM2. The following applies: read-out: apparent Kd; compound concentrations: 100 nM and 1000 nM (sheet 'Samples'), CATDS: 8.1354023438197698E-2; n = 1.
Another test has as its system PRKAG1. The following applies: read-out: apparent Kd; compound concentrations: 100 nM and 1000 nM (sheet 'Samples'), CATDS: 8.6524001120503097E-2; n = 1.
In the next test the test system is TNIK. The following applies: read-out: apparent Kd; compound concentrations: 100 nM and 1000 nM (sheet 'Samples'), CATDS: 9.2286016750468006E-2; n = 1.
For the next test, the system named is MAP3K1. The following applies: read-out: apparent Kd; compound concentrations:100 nM and 1000 nM (sheet 'Samples'); n = 1.
A further test concerns NUAK2. Particulars: read-out: apparent Kd; compound concentrations:100 nM and 1000 nM (sheet 'Samples'); n = 1.
In a further test the test system is PIK3CD. Particulars: read-out: apparent Kd; compound concentrations:100 nM and 1000 nM (sheet 'Samples'); n = 1.
The next test concerns PLK1. Particulars: read-out: apparent Kd; compound concentrations: 100 nM and 1000 nM (sheet 'Samples'), CATDS: 0.443689991043278; n = 1.
Where [1] appears, read: compound concentrations:100 nM and 1000 nM (sheet 'Samples').

Like-named read-outs stand apart in the source and are kept apart here.

Regarding `COC(=O)Nc1nc2ccc(Oc3ccc(NC(=O)Nc4cc(C(F)(F)F)ccc4F)cc3)cc2s1.Cl` [GW693917A], the potency estimated from few doses in the test with ATM (setting [1]) was 0.222 µM.
`CC(C)(C)c1ccc(C(=O)Nc2cn3cc(-c4cccnc4)ccc3n2)cc1` [TPKI-58]: the potency estimated from few doses in the test on AKT2 (CATDS: 0.161552341020717) was 1.95 µM; in the test with CDK6 (CATDS: 0.161106478670141) it was 1.97 µM; in the test with MAP3K6 it was 1.39 µM; in the test with PIK3CA, 0.0177 µM; with TESK1 it was 1.79 µM.
With `O=c1c(Oc2ccc(F)cc2F)cc2cnc(NC3CCOCC3)nc2n1C1CC1` [RO4399247-000], the potency estimated from few doses in the test with AKT3 was 1.39 µM; in the test on MAPK10, 0.69 µM; in the test with MAPK14 it was 0.279 µM; with MAPK9, 1.74 µM; in the test with NLK, 0.242 µM; with PRKCQ it was 1.93 µM. In addition, the potency estimated from few doses in the test on PRKCZ was 1.75 µM.
As to `O=C1NC(=O)C(N2CCc3ccccc32)=C1c1ccc(Cl)cc1` [SB-333612], in the test with ATM (compound concentrations: 100 nM and 1000 nM (sheet 'Samples'), CATDS: 1), the potency estimated from few doses was 0.265 µM.
In the case of `N#Cc1c(NC(=O)c2ccccc2F)sc2c1CCCC2` [GW572738X], the potency estimated from few doses in the test on AKT2 (CATDS: 0.30677432174967101) is 2.34 µM; with CDK6 (CATDS: 0.31503634964043797), 2.2 µM; with MAPKAPK2, 1.46 µM.
Consider `NS(=O)(=O)c1cccc(N/C=C2\C(=O)Nc3ccccc32)c1` [GW275616X], for which the potency estimated from few doses in the test with ATM (compound concentrations: 100 nM and 1000 nM (sheet 'Samples'), CATDS: 0.21008347624398099) was 0.294 µM; with CDC42BPG, 1.2 µM; in the test on DCTPP1 it was 1.6 µM; in the test on DDR2, 2.06 µM; in the test on FLT3 it was 1.65 µM; in the test on IRAK4, 2.11 µM. Also, the potency estimated from few doses with MYLK3 was 0.137 µM; with PIM2, 2.01 µM; in the test on PRKAG1, 1.69 µM; in the test on TNIK it was 1.44 µM.
`C[C@@H](Oc1cc(-n2cnc3ccc(CN4CCN(C)CC4)cc32)sc1C(N)=O)c1ccccc1C(F)(F)F` [GSK461364]: the potency estimated from few doses was 0.264 µM in the test on ATM (setting [1]); 0.102 µM with MAP3K1; 1.28 µM in the test on NUAK2; 0.214 µM with PIK3CD; 0.0421 µM with PLK1.
